Calls of active or inactive are those of the source.
What was measured:
[1] = small molecules captured by biotinylated probe aFSTL3 – biochemical, small-molecule microarray, fluorescence 635/667, stem cell growth factor project, primary screen (AID 1064); settings: higher = more signal;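 note: measures binding of the biotinylated anti-FSTL3 antibody to printed compounds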
[2] = binders from COS7 lysate, DM2A8 probe, primary screen, torsin A project, cell lysate, small-molecule microarray, fluorescence 635/667 (AID 1065); settings: higher = more signal, COS7 lysate expressing mutant human TOR1A
[3] = small molecules captured by biotinylated probe aFGF2 – biochemical, small-molecule microarray, fluorescence 635/667, stem cell growth factor project, primary screen (AID 1067); settings: higher = more signal;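 note: measures binding of biotinylated aFGF2 protein to printed compounds on slides; z-score merges feature fluorescence and signal-to-noise across triplicate slides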
[4] = small molecules captured by biotinylated probe aFGF10 – biochemical, small-molecule microarray, fluorescence 635/667, stem cell growth factor project, primary screen (AID 1071); settings: higher = more signal;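 note: score merges 667 nm spot intensity and signal to noise from triplicate slides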
[5] = target: Neurogenic locus notch homolog protein 2 (Homo sapiens) (UniProt Q04721); test: small molecules binding Notch2 protein – biochemical, small-molecule microarray, 635 nm fluorescence, stem cell growth factors, primary screen (AID 1073); settings: higher = more signal
Neurogenic locus notch homolog protein 2 (Homo sapiens), sequence (Q04721 whole entry, looked up, canonical isoform): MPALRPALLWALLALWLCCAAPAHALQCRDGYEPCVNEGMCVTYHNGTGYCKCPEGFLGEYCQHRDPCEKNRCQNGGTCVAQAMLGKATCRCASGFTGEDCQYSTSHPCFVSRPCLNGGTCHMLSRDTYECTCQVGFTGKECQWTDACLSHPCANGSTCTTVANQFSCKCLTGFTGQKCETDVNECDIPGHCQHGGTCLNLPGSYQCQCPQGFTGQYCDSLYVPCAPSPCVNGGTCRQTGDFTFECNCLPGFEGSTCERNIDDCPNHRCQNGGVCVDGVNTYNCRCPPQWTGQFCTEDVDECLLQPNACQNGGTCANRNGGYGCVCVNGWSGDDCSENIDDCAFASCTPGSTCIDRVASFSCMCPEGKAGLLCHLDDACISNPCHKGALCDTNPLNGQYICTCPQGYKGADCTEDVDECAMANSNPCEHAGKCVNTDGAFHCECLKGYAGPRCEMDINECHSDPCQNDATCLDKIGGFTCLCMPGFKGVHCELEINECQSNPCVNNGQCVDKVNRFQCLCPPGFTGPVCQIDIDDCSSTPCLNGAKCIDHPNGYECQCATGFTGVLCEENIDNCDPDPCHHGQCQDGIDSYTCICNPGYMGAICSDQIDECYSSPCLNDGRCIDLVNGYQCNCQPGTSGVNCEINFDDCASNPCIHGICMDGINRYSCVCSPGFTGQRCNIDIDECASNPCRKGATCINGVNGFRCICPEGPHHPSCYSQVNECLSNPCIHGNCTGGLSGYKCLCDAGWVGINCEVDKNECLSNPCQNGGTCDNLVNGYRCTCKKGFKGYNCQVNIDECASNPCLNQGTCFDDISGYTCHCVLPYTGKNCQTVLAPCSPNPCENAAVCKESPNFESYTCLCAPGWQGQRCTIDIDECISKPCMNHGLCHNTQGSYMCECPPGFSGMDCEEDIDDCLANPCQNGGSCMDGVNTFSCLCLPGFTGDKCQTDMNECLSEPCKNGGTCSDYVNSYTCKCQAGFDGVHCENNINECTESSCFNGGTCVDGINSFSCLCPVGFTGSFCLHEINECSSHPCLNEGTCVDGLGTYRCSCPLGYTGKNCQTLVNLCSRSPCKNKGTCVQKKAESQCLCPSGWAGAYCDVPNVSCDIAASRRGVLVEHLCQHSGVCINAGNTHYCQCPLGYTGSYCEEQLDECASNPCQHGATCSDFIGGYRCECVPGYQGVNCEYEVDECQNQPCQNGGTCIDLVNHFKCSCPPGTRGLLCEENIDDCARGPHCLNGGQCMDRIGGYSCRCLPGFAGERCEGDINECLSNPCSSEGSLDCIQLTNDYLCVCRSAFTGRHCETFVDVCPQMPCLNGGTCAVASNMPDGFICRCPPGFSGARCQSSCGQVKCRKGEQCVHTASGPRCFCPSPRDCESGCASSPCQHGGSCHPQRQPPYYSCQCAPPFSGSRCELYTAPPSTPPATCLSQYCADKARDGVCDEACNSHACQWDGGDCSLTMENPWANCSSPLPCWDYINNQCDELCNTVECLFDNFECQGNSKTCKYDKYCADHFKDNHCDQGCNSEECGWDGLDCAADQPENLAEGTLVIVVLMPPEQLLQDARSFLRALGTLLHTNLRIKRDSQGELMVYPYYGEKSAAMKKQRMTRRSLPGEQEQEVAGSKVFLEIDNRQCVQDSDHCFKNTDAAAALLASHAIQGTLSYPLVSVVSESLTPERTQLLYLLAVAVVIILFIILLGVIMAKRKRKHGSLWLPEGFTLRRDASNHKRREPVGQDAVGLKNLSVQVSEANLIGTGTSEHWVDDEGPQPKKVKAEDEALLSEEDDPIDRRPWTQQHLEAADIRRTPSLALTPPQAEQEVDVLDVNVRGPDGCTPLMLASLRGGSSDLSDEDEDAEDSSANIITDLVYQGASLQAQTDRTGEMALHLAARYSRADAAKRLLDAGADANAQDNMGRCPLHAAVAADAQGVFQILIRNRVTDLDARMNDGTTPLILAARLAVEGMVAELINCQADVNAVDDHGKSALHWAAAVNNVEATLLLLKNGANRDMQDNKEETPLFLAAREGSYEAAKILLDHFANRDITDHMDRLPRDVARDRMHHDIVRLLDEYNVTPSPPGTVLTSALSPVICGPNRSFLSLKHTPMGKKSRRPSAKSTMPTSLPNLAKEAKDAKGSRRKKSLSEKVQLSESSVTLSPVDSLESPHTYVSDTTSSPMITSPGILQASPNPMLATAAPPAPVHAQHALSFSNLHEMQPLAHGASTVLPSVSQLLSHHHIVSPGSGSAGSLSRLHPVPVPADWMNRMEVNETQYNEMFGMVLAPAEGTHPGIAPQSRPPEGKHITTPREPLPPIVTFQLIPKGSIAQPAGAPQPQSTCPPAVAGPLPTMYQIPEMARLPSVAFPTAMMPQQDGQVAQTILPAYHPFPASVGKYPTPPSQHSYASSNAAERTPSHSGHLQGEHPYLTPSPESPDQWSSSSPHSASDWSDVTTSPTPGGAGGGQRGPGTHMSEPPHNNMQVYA

[6] = target: Pro-neuregulin-1, membrane-bound isoform (Homo sapiens) (UniProt Q02297); test: small molecules binding neuregulin-1 protein – biochemical, small-molecule microarray, fluorescence 635/667, psychiatric disease protein project, primary screen (AID 1075); settings: NRG1 binding, 635 nm fluorescence, higher = more signal;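 note: score combines 667 nm spot fluorescence with signal to noise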
Pro-neuregulin-1, membrane-bound isoform (Homo sapiens), sequence (Q02297 whole entry, looked up, the tested form may be a part, canonical isoform): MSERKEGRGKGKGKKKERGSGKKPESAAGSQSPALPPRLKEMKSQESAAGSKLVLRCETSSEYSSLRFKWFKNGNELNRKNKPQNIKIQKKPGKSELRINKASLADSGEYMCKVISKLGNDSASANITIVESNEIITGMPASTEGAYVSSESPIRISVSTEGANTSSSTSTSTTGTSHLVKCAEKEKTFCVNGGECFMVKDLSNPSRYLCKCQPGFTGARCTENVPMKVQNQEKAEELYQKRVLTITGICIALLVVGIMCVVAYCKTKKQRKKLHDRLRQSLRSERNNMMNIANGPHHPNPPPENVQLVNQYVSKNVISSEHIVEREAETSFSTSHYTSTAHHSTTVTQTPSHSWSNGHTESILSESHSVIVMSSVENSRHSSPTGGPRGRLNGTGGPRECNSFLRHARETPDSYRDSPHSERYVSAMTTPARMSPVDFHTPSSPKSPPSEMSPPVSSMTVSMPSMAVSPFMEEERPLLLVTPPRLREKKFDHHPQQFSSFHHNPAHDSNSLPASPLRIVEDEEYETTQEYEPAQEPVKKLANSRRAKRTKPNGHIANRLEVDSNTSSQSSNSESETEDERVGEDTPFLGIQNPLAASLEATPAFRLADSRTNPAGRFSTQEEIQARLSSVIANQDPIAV

[7] = system: Neuregulin-1 EGF-like domain; test: small molecules binding NRG1 EGF domain – biochemical, small-molecule microarray, 635 nm fluorescence, primary screen (AID 1081); settings: higher = more signal;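 note: binding of the protein to compounds printed on small-molecule microarray slides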
[8] = FRG1 expression reporter modulators in myotubes – cell-based, C2C12 myotubes, firefly/Renilla luciferase, luminescence, FRG1 inhibition for FSHD, primary screen (AID 1084); settings: FRG1 promoter luciferase, higher = more signal, called active from +8 up or from −8 down
[9] = small molecules captured by biotinylated probe aFST – biochemical, small-molecule microarray, fluorescence 635/667, stem cell growth factor project, primary screen (AID 1086); settings: higher = more signal;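 note: score merges 667 nm fluorescence with signal-to-noise of each printed compound spot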
[10] = binders of probe aHhip on microarray, primary screen, stem cell growth factor project, biochemical, small-molecule microarray, fluorescence 635/667 (AID 1087); settings: higher = more signal;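 note: score merges spot fluorescence at 667nm with spot signal to noise ratio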
[11] = system: PRMT1 (protein arginine N-methyltransferase 1); test: small molecules binding arginine methyltransferase PRMT1 – biochemical, small-molecule microarray, 635 nm fluorescence, primary screen (AID 1088); settings: higher = more signal;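 note: binding of Prmt1 protein to compounds spotted on small-molecule microarray slides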
[12] = growth effects on S. cerevisiae YJM789 – YJM789 clinical isolate, OD600, 24 h, basal, primary screen (AID 1089); settings: higher = more signal, called active from +8 up or from −8 down;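 note: growth of clinical yeast isolate S. cerevisiae YJM 789 seeded 1000 cells per well; test concentration not given here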
[13] = S. pombe growth modifiers, basal conditions – strain 972, OD600, 24 h, no modulator, primary screen (AID 1090);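 note: basal condition with compound alone and no growth modifier present; test concentration not given here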; settings: S. pombe 972 growth, higher = more signal, called active from +8 up or from −8 down
[14] = budding yeast growth modifiers under rapamycin – strain BY4716, OD600, 96 h, primary screen (AID 1091); note: test concentration not given here; settings: S. cerevisiae BY4716 + rapamycin, higher = more signal, called active from +8 up or from −8 down
[15] = target: Torsin-1A-interacting protein 2 (Homo sapiens) (UniProt Q8NFQ8); test: small molecules binding lysate-expressed LULL1 – cell lysate, human LULL1 lysate, 635/667 nm fluorescence, primary screen (AID 1092); settings: small-molecule microarray, hLULL1 lysate binding, 635 nm fluorescence; higher = more signal;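 note: probe is lysate of COS7 cells overexpressing human LULL1; score merges per-feature 667 nm fluorescence with signal-to-noise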
Torsin-1A-interacting protein 2 (Homo sapiens), sequence (Q8NFQ8 whole entry, looked up): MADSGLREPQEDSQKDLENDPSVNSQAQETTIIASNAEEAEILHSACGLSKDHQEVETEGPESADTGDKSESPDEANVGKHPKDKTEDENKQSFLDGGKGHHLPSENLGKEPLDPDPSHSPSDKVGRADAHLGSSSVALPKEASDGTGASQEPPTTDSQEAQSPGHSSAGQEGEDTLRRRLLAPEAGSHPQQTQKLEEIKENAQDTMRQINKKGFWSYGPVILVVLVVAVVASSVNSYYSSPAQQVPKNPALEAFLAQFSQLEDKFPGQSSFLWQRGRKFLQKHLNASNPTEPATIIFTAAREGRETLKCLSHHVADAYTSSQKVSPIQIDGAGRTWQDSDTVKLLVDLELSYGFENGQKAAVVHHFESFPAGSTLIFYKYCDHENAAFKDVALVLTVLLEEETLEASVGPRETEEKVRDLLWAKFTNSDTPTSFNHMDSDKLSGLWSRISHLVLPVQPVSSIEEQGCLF

[16] = optical density change of DRC41 E. coli – strain DRC41, OD650, 24 h, E. coli filamentation project, primary screen (AID 1093);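 note: MC1000 strain lacking acrAB efflux and sulA so SOS filamentation is blocked; test concentration not given here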; settings: E. coli DRC41 growth, higher = more signal, called active from +8 up or from −8 down
[17] = probe aLefty2 binding to arrayed compounds – biochemical, biotinylated probe, 635/667 nm fluorescence, primary screen (AID 1094); settings: small-molecule microarray, higher = more signal;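 note: score merges spot fluorescence near 667 nm with spot signal-to-noise ratio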
[18] = system: Noggin (protein binding on small-molecule microarray); test: small molecules binding Noggin protein – biochemical, 635/667 nm fluorescence, primary screen (AID 1095); settings: 635 nm fluorescence, higher = more signal;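 note: score merges 667 nm feature fluorescence with signal to noise over triplicate slides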
[19] = target: Neurogenic locus notch homolog protein 3 (Homo sapiens) (UniProt Q9UM47); test: small molecules binding NOTCH3 protein – biochemical, 635/667 nm fluorescence, primary screen (AID 1096); settings: small-molecule microarray, 635 nm fluorescence, higher = more signal
[20] = probe aEGFR binding to arrayed compounds – biochemical, biotinylated probe, 635/667 nm fluorescence, primary screen (AID 1097); settings: small-molecule microarray, higher = more signal;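 note: probe is a biotinylated anti-EGFR antibody binding compounds printed on slides; score combines fluorescence near 667 nm and signal to noise of each spot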

CN1C(=O)C2C=CC(C(O)c3ccc(-c4ccccc4)s3)N(NC(=O)OC(C)(C)C)C2C1=O (stereo not given)
composite z-score [1]: 0.905 | composite z-score [2]: 0.286 | composite z-score [3]: -0.229 | composite z-score [4]: 0.419 | composite z-score [5]: 1.58 | composite z-score [6]: 1.88 | composite z-score [7]: 1.21 | z-score [8]: 0.392 (inactive) | composite z-score [9]: 0.913 | composite z-score [10]: -0.0618 | composite z-score [11]: 0.938 | z-score [12]: -0.673 (inactive) | z-score [13]: 1.47 (inactive) | z-score [14]: 0.0406 (inactive) | composite z-score [15]: 2.92 | z-score [16]: -0.328 (inactive) | composite z-score [17]: 0.367 | composite z-score [18]: -0.0619 | composite z-score [19]: 0.687 | composite z-score [20]: -0.033

COc1ccc(NN2C(C(O)c3ccc(I)cc3)C=CC3C(=O)N(C4CCCCC4)C(=O)C32)cc1 (stereo not given)
composite z-score [1]: 0.0109 | composite z-score [2]: 0.813 | composite z-score [3]: -0.0024 | composite z-score [4]: 0.896 | composite z-score [5]: 1.39 | composite z-score [6]: 1.02 | composite z-score [7]: 1.04 | z-score [8]: -0.21 (inactive) | composite z-score [9]: 1.61 | composite z-score [10]: 0.245 | composite z-score [11]: 1.55 | z-score [12]: 0.147 (inactive) | z-score [13]: 1.26 (inactive) | z-score [14]: 0.801 (inactive) | composite z-score [15]: 3.04 | z-score [16]: -0.0155 (inactive) | composite z-score [17]: 0.109 | composite z-score [18]: 0.715 | composite z-score [19]: 1.03 | composite z-score [20]: 0.257

COC(=O)[C@@]1(Cc2ccccc2)[C@H]2c3cc(C(=O)N4CCCC4)n(Cc4ccc(OC)c(OC)c4)c3C[C@H]2CN1C(=O)c1ccccc1
composite z-score [1]: 0.439 | composite z-score [2]: 0.411 | composite z-score [3]: 0.141 | composite z-score [4]: 0.605 | composite z-score [5]: 1.77 | composite z-score [6]: 2.16 | composite z-score [7]: 1.4 | z-score [8]: 0.626 (inactive) | composite z-score [9]: 1.88 | composite z-score [10]: 0.857 | composite z-score [11]: 0.632 | z-score [12]: 0.49 (inactive) | z-score [13]: 1.06 (inactive) | z-score [14]: 1.45 (inactive) | composite z-score [15]: 3.5 | z-score [16]: -0.0046 (inactive) | composite z-score [17]: 0.666 | composite z-score [18]: 0.0245 | composite z-score [19]: 1.14 | composite z-score [20]: 0.403

Cc1ccc(C(C)CC(O)C2C=CC3C(=O)N(C)C(=O)C3N2Nc2ccccc2)o1 (stereo not given)
composite z-score [1]: -0.138 | composite z-score [2]: 0.0897 | composite z-score [3]: 0.0876 | composite z-score [4]: 0.75 | composite z-score [5]: 1.44 | composite z-score [6]: 0.812 | composite z-score [7]: 1.09 | z-score [8]: 0.651 (inactive) | composite z-score [9]: 1.44 | composite z-score [10]: -0.0994 | composite z-score [11]: 1.55 | z-score [12]: 0.121 (inactive) | z-score [13]: 0.388 (inactive) | z-score [14]: 0.651 (inactive) | composite z-score [15]: 0.788 | z-score [16]: -1.47 (inactive) | composite z-score [17]: 0.0997 | composite z-score [18]: 0.555 | composite z-score [19]: 1.07 | composite z-score [20]: -0.0167

COc1ccc([Si](C)(C)[C@H]2[C@H](CCO)O[C@@]3(C(=O)N(Cc4cccc(N(C=O)c5ccccc5)c4)c4ccccc43)[C@@H]2C)cc1
composite z-score [1]: -0.364 | composite z-score [2]: 0.35 | composite z-score [3]: 0.0155 | composite z-score [4]: 1.09 | composite z-score [5]: 1.14 | composite z-score [6]: 0.97 | composite z-score [7]: 1.08 | z-score [8]: -0.837 (inactive) | composite z-score [9]: 0.638 | composite z-score [10]: -0.236 | composite z-score [11]: 1.56 | z-score [12]: 1.08 (inactive) | z-score [13]: 0.604 (inactive) | z-score [14]: 10.6 (active) | composite z-score [15]: 2.91 | z-score [16]: 2.01 (inactive) | composite z-score [17]: 0.0893 | composite z-score [18]: 0.785 | composite z-score [19]: 1.07 | composite z-score [20]: 0.0004

O=C1[C@H]2C=C(I)[C@H](C[C@@H]2c2ccccc2)[C@@]12CO2
composite z-score [1]: -0.372 | composite z-score [2]: -0.0809 | composite z-score [3]: -0.104 | composite z-score [4]: -0.142 | composite z-score [5]: 0.0878 | composite z-score [6]: -0.165 | composite z-score [7]: -0.507 | z-score [8]: 1.55 (inactive) | composite z-score [9]: 0.281 | composite z-score [10]: -0.214 | composite z-score [11]: 0.298 | z-score [12]: -3.2 (inactive) | z-score [13]: -19.3 (active) | z-score [14]: -2.84 (inactive) | composite z-score [15]: -0.0459 | z-score [16]: -0.924 (inactive) | composite z-score [17]: -0.238 | composite z-score [18]: 0.355 | composite z-score [19]: -0.183 | composite z-score [20]: -0.139

O=C1O[C@@H](c2ccccc2)[C@@H](c2ccccc2)N2[C@@H](c3ccccc3OCCO)[C@]3(C(=O)Nc4ccc(C#CCCO)cc43)[C@@H](C(=O)NC[C@H](O)c3ccccc3)[C@H]12
composite z-score [1]: 0.13 | composite z-score [2]: 1.2 | composite z-score [3]: 0.277 | composite z-score [4]: 0.0012 | composite z-score [5]: 0.381 | composite z-score [6]: 1.63 | composite z-score [7]: 1.36 | z-score [8]: -2.14 (inactive) | composite z-score [9]: 0.372 | composite z-score [10]: 0.192 | composite z-score [11]: 1.54 | z-score [12]: 2.3 (inactive) | z-score [13]: -1.71 (inactive) | z-score [14]: 4.29 (inactive) | composite z-score [15]: 3.29 | z-score [16]: 0.535 (inactive) | composite z-score [17]: 1.07 | composite z-score [18]: 1.37 | composite z-score [19]: 0.944 | composite z-score [20]: 0.506

O=C1C[C@@](C(=O)NCc2ccccc2)(c2ccc([N+](=O)[O-])cc2)[C@@H](c2ccc(CO)cc2)N1C1CCCCC1
composite z-score [1]: -0.709 | composite z-score [2]: 0.858 | composite z-score [3]: -0.101 | composite z-score [4]: 0.104 | composite z-score [5]: 0.324 | composite z-score [6]: 1.4 | composite z-score [7]: 1.31 | z-score [8]: -1.47 (inactive) | composite z-score [9]: 0.117 | composite z-score [10]: -0.158 | composite z-score [11]: 1.57 | z-score [12]: -1.69 (inactive) | z-score [13]: -0.221 (inactive) | z-score [14]: 1.08 (inactive) | composite z-score [15]: 3.09 | z-score [16]: 0.78 (inactive) | composite z-score [17]: -0.206 | composite z-score [18]: 0.65 | composite z-score [19]: 0.846 | composite z-score [20]: -0.14

[N-]=[N+]=Nc1ccccc1C[C@]1(C(=O)N2CCOCC2)N=C(c2ccc(OCCCO)cc2)O[C@H]1c1ccccc1N=[N+]=[N-]
composite z-score [1]: -0.214 | composite z-score [2]: 1.05 | composite z-score [3]: 0.119 | composite z-score [4]: 0.499 | composite z-score [5]: 1.5 | composite z-score [6]: 1.68 | composite z-score [7]: 1.36 | z-score [8]: -2.32 (inactive) | composite z-score [9]: 1.53 | composite z-score [10]: -0.0237 | composite z-score [11]: 1.53 | z-score [12]: -3.46 (inactive) | z-score [13]: -10.9 (active) | z-score [14]: 2.91 (inactive) | composite z-score [15]: 3.39 | z-score [16]: 1.2 (inactive) | composite z-score [17]: 0.166 | composite z-score [18]: 1.61 | composite z-score [19]: 1.04 | composite z-score [20]: -0.0211

COC(=O)[C@]1(CCC(=O)OC(C)(C)C)N=C(c2ccc(OCCCO)cc2)O[C@@H]1c1ccccc1N=[N+]=[N-]
composite z-score [1]: 0.375 | composite z-score [2]: -0.135 | composite z-score [3]: -0.132 | composite z-score [4]: 0.171 | composite z-score [5]: 0.552 | composite z-score [6]: 0.623 | composite z-score [7]: 0.908 | z-score [8]: 2.96 (inactive) | composite z-score [9]: 0.219 | composite z-score [10]: -0.484 | composite z-score [11]: 1.42 | z-score [12]: 1.15 (inactive) | z-score [13]: -0.491 (inactive) | z-score [14]: 33.8 (active) | composite z-score [15]: 2.08 | z-score [16]: 0.217 (inactive) | composite z-score [17]: 0.0664 | composite z-score [18]: 0.677 | composite z-score [19]: 0.361 | composite z-score [20]: -0.127
